Source: PubChem (The Scripps Research Institute Molecular Screening Center)
FBW7 activator = FBW7 E3 ligase activators, primary screen, biochemical, AlphaScreen, human; F-box/WD repeat-containing protein 7 (Homo sapiens), Q969H0; AlphaScreen FBW7–phospho-cyclin E peptide binding, activator screen; normalized activity (activation), % at 26.1 µM; 0.13% of 650,000 active; in the data active means normalized activity above about 1.9%;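 further: purified mutant Fbw7 with reduced substrate affinity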
TEAD-YAP block = TEAD-YAP interaction inhibition, primary screen, TEAD-YAP interaction inhibitor project, luminescence, HEK-TIYL cells. TEAD-Gal4/YAP UAS-luciferase luminescence. inhibition, % at 9.12 µM. 1.4% of 640,000 active; in the data active means inhibition above about 32%;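 further: 0% = median of test compound wells and 100% = reference inhibitor wells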
GPR151 activ = activators of human GPR151, primary screen, cell-based, PathHunter beta-arrestin, luminescence. PathHunter beta-arrestin GPR151 cells. 1% of 650,000 active. activation, % at 11.2 µM. G-protein coupled receptor 151 (Homo sapiens), Q8TDV0. AID 1508602, 2020; in the data active means activation above about 4.9%;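 further: 0% = median of compound wells and 100% = cells with positive control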
MITF primary = MITF inhibitors, primary screen, biochemical, AlphaScreen, human | Microphthalmia-associated transcription factor (Homo sapiens), O75030 | AlphaScreen MITF homodimerization, bead proximity signal | inhibition, % at 2.6 µM | 0.91% of 650,000 active | AID 1259374, 2018; in the data active means inhibition above about 50%;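 further: 0% = vehicle wells with protein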
Target sequence (O75030 whole entry, looked up): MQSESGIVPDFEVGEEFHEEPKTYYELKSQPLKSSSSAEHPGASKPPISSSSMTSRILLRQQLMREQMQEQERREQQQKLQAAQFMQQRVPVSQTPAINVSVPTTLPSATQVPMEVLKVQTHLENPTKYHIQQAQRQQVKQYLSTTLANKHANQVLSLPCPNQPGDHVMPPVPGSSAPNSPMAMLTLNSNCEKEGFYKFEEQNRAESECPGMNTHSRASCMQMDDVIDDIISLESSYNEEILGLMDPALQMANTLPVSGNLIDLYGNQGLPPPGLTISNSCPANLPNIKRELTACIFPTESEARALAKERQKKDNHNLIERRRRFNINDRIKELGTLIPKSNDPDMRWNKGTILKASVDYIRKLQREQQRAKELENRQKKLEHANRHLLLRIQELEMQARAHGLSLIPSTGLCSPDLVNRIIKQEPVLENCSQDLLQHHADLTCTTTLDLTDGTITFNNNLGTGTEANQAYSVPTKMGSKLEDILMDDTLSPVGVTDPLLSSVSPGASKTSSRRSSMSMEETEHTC
The depositor's hits bear a star. Compounds with a hit are over-represented: about 3.4% of the library has one in this group of screens.

SMILES	FBW7 activator	TEAD-YAP block	GPR151 activ	MITF primary
Cc1cc(Nc2cc3ccccc3cc2O)n2ncnc2n1	0	65*	-1	-3
CN=c1scc(-c2ccccc2Br)n1/N=C/c1ccco1	0	2	-2	22
COc1ccc(N2CCN(C(CNS(=O)(=O)c3ccc(OC)c(C)c3)c3ccco3)CC2)cc1 (stereo not drawn)	0	6	0	68*
CN(C)CCNS(=O)(=O)c1ccc(Sc2nnnn2-c2ccccc2)c([N+](=O)[O-])c1	0	84*	1	0
COCc1nc(Cn2cnc3cc(C)c(C)cc32)no1	0	-3	0	-2
Cc1cccn2c(=O)c3cc(C(=O)NC4CCCCC4)c(=N)n(CCCn4ccnc4)c3nc12	2.1*	4	-1	15
O=C(Nc1cccc(-n2cnnn2)c1)C1CCCN(Cc2ccccc2)C1 (stereo not drawn)	0	2	-1	-4
O=c1[nH]c(N/N=C/c2ccccc2O)nc2ccccc12	0	72*	-3	78*
Cn1c(=O)n(C)c2cc(NS(=O)(=O)c3ccc(C(C)(C)C)cc3)ccc21	0	25	1	17
CCSCCOC(=O)C1=C(C)NC2=C(C(=O)C(C(=O)OC)C(C)C2)C1c1cccc(O)c1 (stereo not drawn)	0	14	2	2
CCCn1c(SCC(=O)NC(C)c2ccccc2)n[nH]c1=O (stereo not drawn)	0	1	1	4
Cc1cc(NCCCN2CCCC2=O)nc(N2CCOCC2)n1	7.4*	-3	-1	8
CCN(CC)S(=O)(=O)c1cc(C(=O)Oc2cccc(NC(=O)c3ccc([N+](=O)[O-])cc3)c2)ccc1C	0	36*	-1	6
COc1ccc(C(=O)N=c2nc3ccccn3s2)cc1	0	70*	-7	11
COc1ccc(-c2c(C)nn3c(NCCCN(C)C)cc(C)nc23)cc1	3.4*	1	0	20
CC(=O)NC(CC(C)C)C(=O)NC(Cc1ccccc1)C(N)=O (stereo not drawn)	2.5*	-2	0	6
COc1ccc(NC(=O)CN(Cc2ccccc2)S(=O)(=O)c2ccccc2)c(OC)c1	1	-2	-2	16
COCCNc1ccc2ncc(-c3cccs3)n2n1	0	37*	-1	-17
O=C(Nc1noc2ccccc12)c1ccc(F)cc1	0	44*	-12	-7
COC(=O)c1ccc(C)c(NS(=O)(=O)c2ccc(C)cc2)c1	0	56*	0	-6
O=c1nc(N/N=C/C=C/c2ccccc2)cn[nH]1	0	50*	-3	7
COc1ccc(/C=N/n2c(C(F)(F)F)n[nH]c2=S)cc1O	0	-4	1	-2
CCN(CC)CCn1c2ccccc2n2cc(-c3ccc(Br)cc3)nc12	3.6*	-3	-2	-13
C=CCNCCOc1cc(C(C)C)ccc1C	0	-6	-1	3
Cc1cc2nc(-c3cccnc3SCC(=O)NCc3ccco3)[nH]c2cc1C	0	37*	-11	-6
SMILES	FBW7 activator	TEAD-YAP block	GPR151 activ	MITF primary
COc1cccc(C(=O)/C=C/Nc2ccc([N+](=O)[O-])cc2OC)c1	0	35*	0	1
COc1cccc(-c2cn3nc(C)c(C)nc3n2)c1	0	-2	-7	7
CC(C)n1cnc2c(NCc3nc4ccccc4[nH]3)nc(Nc3ccc(N4CCOCC4)cc3)nc21	0	57*	-1	0
CCOc1ccc(Nc2nc(C3(C)CC(CC(C)C)C(=O)O3)cs2)cc1 (stereo not drawn)	0	7	0	7
COc1ccc(CN2CCN(C(=O)c3ccco3)CC2)c(OC)c1OC	0	0	0	26
CCOc1c(Cl)cc(C(=O)OCC(=O)N2c3ccccc3NC(=O)C2(C)C)cc1OC	0	32*	-1	14
COc1cc(OC)nc(CSc2ccc(NC(=O)CCl)cc2)n1	0	36*	-1	8
CC(C)CN(C(=O)Cn1nnnc1N)C1(C(=O)Nc2ccccc2)CCCCC1	1	-5	-1	24
Nc1nc2ccccc2n1C(=O)c1ccc(Cl)cc1	0	71*	-8	1
CCCC(Nc1ncnc2sccc12)c1ccccc1 (stereo not drawn)	0	21	-1	-7
CSc1ccc(-c2ccc(-n3ccnc3)cc2)nn1	0	52*	-8	-37
Cc1ccc(-c2ccc(-c3nnc(N)o3)s2)s1	2.3*	-24	-4	-3
COc1cc(SC)ccc1C(=O)Nc1nc2ccc(S(C)(=O)=O)cc2s1	0	46*	-1	5
CCOCCCNC(=O)/C(C#N)=C/c1cc(OC)c(O)c([N+](=O)[O-])c1	0	48*	-1	20
CCCNc1nc(NCCN2CCOCC2)nc2c1ncn2-c1ccsc1	0	34*	-2	6
c1n[nH]c(-c2ccc3cnc(Nc4ccc(-n5cnc(N6CCOCC6)n5)cc4)nc3c2)n1	0	65*	3	16
Cc1cc(C)n(CC(O)Cn2c(C)c(C)c3ccccc32)n1 (stereo not drawn)	0	-5	0	53*
Nc1cc(=O)[nH]c(S/C=C/c2ccccc2)n1	0	34*	-6	5
CCCN(CCC)C(=O)c1c(NC(=O)c2cccc(C)c2)sc2c1CCC2	0	3	0	12
Cc1cccc(N(Cc2ccccc2F)S(C)(=O)=O)c1	1	1	0	7
Oc1c(Br)cc(CN2CCOCC2)c2cccnc12	-1	75*	0	102*
Cc1ccc(-c2nc(C=Nc3ccc4c(c3)OCCO4)c(O)o2)cc1	0	-11	-1	5
CCN(CC)CCNC(=O)Cn1c(C)nc2ccccc21	0	-6	1	13
COc1ccc(/C=C/C(=O)N(Cc2ccccc2)Cc2ccccc2)cc1	0	1	0	-2
Cc1cc(NCCN2CCOCC2)nc(-c2cccc(N)c2)n1	0	2	1	8
O=C(Nc1ccc2c(c1)Cc1ccccc1-2)c1cc(Br)ccc1Cl	0	50*	1	14
